# Among all 5,500 compounds or so, about 2,000 (36%) were called active. Roughly 18% stayed inconclusive and do not appear here. The list shows a part of the results. Unmarked numbers belong to inactive results. No stated cut-off is given here; in the data, active means normalized growth mostly below about 0.91 (no sharp cut-off); inconclusive means no clear call, values can overlap the other calls; inactive means mostly above about 0.92.
# Experiment: chemical genetic growth profiling, strain panel (AID 1159580);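 further: tested at 20 µM; growth read once vehicle control cultures reached saturation at 30 °C; 1 = growth at the plate median or of vehicle wells; lower values mean less growth of the strain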
# Conditions: S. cerevisiae deletion strains, growth OD
smiles,measurement,setting,value
O=C(OOC(=O)c1ccccc1)c1ccccc1,normalized growth,"locus YAL021C, strain ccr4, hits give low values",0.969
same,normalized growth,"locus YAL026C, strain drs2, hits give low values",0.952
same,normalized growth,"locus YAL030W, strain snc1, hits give low values",0.976
same,normalized growth,"locus YBL061C, strain skt5, hits give low values",0.962
same,normalized growth,"locus YBR009C, strain hhf1, hits give low values",0.96
same,normalized growth,"locus YBR023C, strain chs3, hits give low values",0.977
same,normalized growth,"locus YBR171W, strain sec66, hits give low values",0.948
same,normalized growth,"locus YBR231C, strain swc5, hits give low values",0.978
same,normalized growth,"locus YBR279W, strain paf1, hits give low values",0.991
same,normalized growth,"locus YCL011C, strain gbp2, hits give low values",0.962
same,normalized growth,"locus YCL016C, strain dcc1, hits give low values",0.956
same,normalized growth,"locus YCL061C, strain MRC1, hits give low values",0.96
same,normalized growth,"locus YCL069W, strain vba3, hits give low values",0.993
same,normalized growth,"locus YCR088W, strain abp1, hits give low values",0.998
same,normalized growth,"locus YDL005C, strain med2, hits give low values",0.977
same,normalized growth,"locus YDL040C, strain nat1, hits give low values",0.992
same,normalized growth,"locus YDR001C, strain nth1, hits give low values",0.976
same,normalized growth,"locus YDR069C, strain doa4, hits give low values",0.965
same,normalized growth,"locus YDR137W, strain rgp1, hits give low values",0.959
same,normalized growth,"locus YDR159W, strain sac3, hits give low values",0.94
same,normalized growth,"locus YDR195W, strain ref2",1.01
same,normalized growth,"locus YDR297W, strain sur2, hits give low values",0.982
same,normalized growth,"locus YDR334W, strain swr1, hits give low values",0.92
same,normalized growth,"locus YDR335W, strain msn5, hits give low values",0.986
same,normalized growth,"locus YDR392W, strain spt3, hits give low values",0.933
same,normalized growth,"locus YEL003W, strain gim4, hits give low values",0.989
same,normalized growth,"locus YEL037C, strain rad23, hits give low values",0.977
same,normalized growth,"locus YEL061C, strain CIN8 (second series), hits give low values",0.985
same,normalized growth,"locus YER015W, strain faa2, hits give low values",0.959
same,normalized growth,"locus YER016W, strain bim1, hits give low values",0.993
same,normalized growth,"locus YER111C, strain swi4, hits give low values",0.972
same,normalized growth,"locus YER155C, strain BEM2 (second series), hits give low values",0.971
same,normalized growth,"locus YFR010W, strain ubp6, hits give low values",0.948
same,normalized growth,"locus YGL167C, strain pmr1, hits give low values",0.965
same,normalized growth,"locus YGL173C, strain kem1, hits give low values",0.956
same,normalized growth,"locus YGL227W, strain vid30, hits give low values",0.981
same,normalized growth,"locus YGL240W, strain doc1, hits give low values",0.989
same,normalized growth,"locus YGL253W, strain hxk2, hits give low values",0.96
same,normalized growth,"locus YHR013C, strain ard1, hits give low values",0.959
same,normalized growth,"locus YHR027C, strain rpn1, hits give low values",0.95
same,normalized growth,"locus YHR030C, strain SLT2, hits give low values",0.842 (active)
same,normalized growth,"locus YHR079C, strain IRE1, hits give low values",0.799 (active)
same,normalized growth,"locus YHR142W, strain chs7, hits give low values",0.95
same,normalized growth,"locus YJL092W, strain hpr5, hits give low values",0.97
same,normalized growth,"locus YJL095W, strain BCK1 (second series), hits give low values",0.993
same,normalized growth,"locus YJL095W, strain BCK1, hits give low values",0.812 (active)
same,normalized growth,"locus YJL115W, strain asf1, hits give low values",0.95
same,normalized growth,"locus YJL129C, strain trk1, hits give low values",0.991
same,normalized growth,"locus YJL154C, strain vps35, hits give low values",0.984
same,normalized growth,"locus YJL164C, strain tpk1, hits give low values",0.983
same,normalized growth,"locus YJL166W, strain qcr8, hits give low values",0.964
same,normalized growth,"locus YJL187C, strain SWE1, hits give low values",0.981
same,normalized growth,"locus YJR066W, strain TOR1, hits give low values",0.82 (active)
same,normalized growth,"locus YKL160W, strain elf1, hits give low values",0.969
same,normalized growth,"locus YKR026C, strain gcn3, hits give low values",0.979
same,normalized growth,"locus YKR091W, strain srl3, hits give low values",0.976
same,normalized growth,"locus YLL001W, strain dnm1, hits give low values",0.941
same,normalized growth,"locus YLL026W, hits give low values",0.974
same,normalized growth,"locus YLL041C, strain sdh2, hits give low values",0.968
same,normalized growth,"locus YLR027C, strain aat2, hits give low values",0.961
same,normalized growth,"locus YLR113W, strain HOG1, hits give low values",0.642 (active)
same,normalized growth,"locus YLR221C, strain rsa3, hits give low values",0.93
same,normalized growth,"locus YLR258W, strain gsy2, hits give low values",0.991
same,normalized growth,"locus YLR262C, strain YPT6 (second series), hits give low values",0.976
same,normalized growth,"locus YLR320W, strain mms22, hits give low values",0.95
same,normalized growth,"locus YLR342W, strain FKS1, hits give low values",0.971
same,normalized growth,"locus YLR357W, strain rsc2, hits give low values",0.975
same,normalized growth,"locus YLR370C, strain arc18, hits give low values",0.954
same,normalized growth,"locus YLR384C, strain iki3, hits give low values",0.954
same,normalized growth,"locus YML120C, strain ndi1, hits give low values",0.944
same,normalized growth,"locus YMR058W, strain fet3, hits give low values",0.953
same,normalized growth,"locus YMR125W, strain sto1, hits give low values",0.979
same,normalized growth,"locus YMR129W, hits give low values",0.998
same,normalized growth,"locus YMR205C, strain PFK2, hits give low values",0.949
same,normalized growth,"locus YMR231W, strain pep5, hits give low values",0.984
same,normalized growth,"locus YNL071W, strain lat1, hits give low values",0.981
same,normalized growth,"locus YNL183C, strain NPR1, hits give low values",0.773 (active)
same,normalized growth,"locus YNL209W, strain ssb2, hits give low values",0.981
same,normalized growth,"locus YNL248C, strain rpa49, hits give low values",0.957
same,normalized growth,"locus YNL322C, strain KRE1 (second series), hits give low values",0.941
same,normalized growth,"locus YNR049C, strain mso1, hits give low values",0.959
same,normalized growth,"locus YOR001W, strain rrp6, hits give low values",0.982
same,normalized growth,"locus YOR070C, strain gyp1, hits give low values",0.981
same,normalized growth,"locus YOR080W, strain dia2, hits give low values",0.961
same,normalized growth,"locus YOR083W, strain WHI5, hits give low values",0.965
same,normalized growth,"locus YOR106W, strain vam3, hits give low values",0.926
same,normalized growth,"locus YOR231W, strain MKK1, hits give low values",0.792 (active)
same,normalized growth,"locus YOR265W, strain rbl2, hits give low values",0.98
same,normalized growth,"locus YOR270C, strain vph1, hits give low values",0.973
same,normalized growth,"locus YOR290C, strain snf2, hits give low values",0.917
same,normalized growth,"locus YPL051W, strain arl3, hits give low values",0.97
same,normalized growth,"locus YPL078C, strain atp4, hits give low values",0.966
same,normalized growth,"locus YPL106C, strain sse1, hits give low values",0.977
same,normalized growth,"locus YPL240C, strain hsp82, hits give low values",0.982
same,normalized growth,"locus YPL256C, strain CLN2, hits give low values",0.773 (active)
